Measured values reported in PubChem BioAssay (NCI).
The panel holds about 83,000 compounds, 20% with a hit somewhere; the sample as a whole holds those more often.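 How to read the values: 0–100, growth inhibition (40 = 60% inhibited); 0, no net growth; -100 to 0, cell death (-40 = 40% of starting cells died; -100 = all dead).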 Values without a mark were called inactive. The source made the active and inactive calls. How the source made its calls: active means growth percent below 10; inactive means the rest.

How the values were obtained:
Assay in all cases: NCI-60 one-dose screen, 48 h (100 = growth as untreated, 0 = no growth, -100 = all killed)
Details in all cases: 10 µM unless noted
DU-145 prostate = test system: DU-145 prostate
K-562 leukemia = test system: K-562 leukemia
MALME-3M melanoma = test system: MALME-3M melanoma
MDA-MB-231 breast = test system: MDA-MB-231 breast
RXF 393 renal = test system: RXF 393 renal
SF-268 CNS = test system: SF-268 CNS
SF-295 CNS = test system: SF-295 CNS
SF-539 CNS = test system: SF-539 CNS
UACC-257 melanoma = test system: UACC-257 melanoma
M14 melanoma = test system: M14 melanoma
HCT-15 colon = test system: HCT-15 colon
HT29 colon = test system: HT29 colon
SNB-75 CNS = test system: SNB-75 CNS
SNB-19 CNS = test system: SNB-19 CNS
U251 CNS = test system: U251 CNS
PC-3 prostate = test system: PC-3 prostate
SK-MEL-5 melanoma = test system: SK-MEL-5 melanoma
UACC-62 melanoma = test system: UACC-62 melanoma
LOX IMVI melanoma = test system: LOX IMVI melanoma
SK-MEL-28 melanoma = test system: SK-MEL-28 melanoma

| SMILES | growth (DU-145 prostate) | growth (K-562 leukemia) | growth (MALME-3M melanoma) [%] | growth (MDA-MB-231 breast) | growth (RXF 393 renal) | growth (SF-268 CNS) [%] | growth (SF-295 CNS) | growth (SF-539 CNS) | growth (UACC-257 melanoma) [%] | growth (M14 melanoma) | growth (HCT-15 colon) [%] | growth (HT29 colon) | growth (SNB-75 CNS) | growth (SNB-19 CNS) | growth (U251 CNS) | growth (PC-3 prostate) [%] | growth (SK-MEL-5 melanoma) | growth (UACC-62 melanoma) [%] | growth (LOX IMVI melanoma) | growth (SK-MEL-28 melanoma) [%] |
| --- | --- | --- | --- | --- | --- | --- | --- | --- | --- | --- | --- | --- | --- | --- | --- | --- | --- | --- | --- | --- |
| O=C1N/C(=N/O)S/C1=C/c1cn(-c2ccccc2)nc1-c1ccccc1 | 102% | 94.2% | 141 | 85.8% | 95.6% | 97.7 | 107% | 110% | 113 | 105% | 86.5 | 112% | 70.6% | 107% | 97% | 89.3 | 102% | 102 | 68.6% | 113 |
| COc1ccc2c(c1)/C(=C\c1sc(=S)[nH]c1O)C(C(=O)O)=N2 | 99.2% | 92.6% | 94.7 | 94.8% | 95.2% | 92.3 | 103% | 99.4% | 96.7 | 97% | 100 | 104% | 84.6% | 100% | 98.3% | 99.4 | 101% | 91.4 | 96.6% | 111 |
| COc1cc2ccccc2cc1C(=O)NC(=S)Nc1ccc(-c2nc3ccccc3[nH]2)cc1 | 56.1% | 75.6% | 48 | 52.9% | 86.2% | 62 | 80.5% | 14.7% | 98 | 79.3% | 78.5 | 72.7% | 54.4% | 86.6% | 75.2% | 90.6 | 42.5% | 93 | 60.5% | 90.1 |
| Cc1nc2ccc(C(=O)NCc3cc(C(=O)O)c(C)o3)cc2nc1C | 105% | 110% | 93.4 | 101% | 97.4% | 91.4 | 102% | 96.2% | 87.2 | 91.4% | 105 | 95.6% | 79.4% | 101% | 96.8% | 90 | 105% | 94.8 | 94.3% | 103 |
| N=C(N)c1ccc(-c2ccc(-c3ccc(Cl)c(Cl)c3)o2)nc1 | -18.5% (active) | -1.03% (active) | 105 | -47% (active) | 86% | 98.5 | -70.1% (active) | 38.8% | 107 | -51.8% (active) | 17.2 | -39.8% (active) | 97.8% | 6.96% (active) | -57.1% (active) | 64.5 | 92.4% | 103 | -74.7% (active) | 99.6 |
| CC(=O)Nc1cccc(C2=CC(c3ccc(C)cc3)n3ncnc3N2)c1 (stereo not given) | 102% | 86.2% | 119 | 87.8% | 96.4% | 94 | 114% | 95.3% | 112 | 112% | 99.3 | 109% | 94.2% | 91.1% | 97.3% | 84.1 | 91.3% | 85.6 | 93.8% | 107 |
| CCn1c(Sc2nnc(NC(=O)CSC(=S)N3CCCCC3)s2)nc2c1c(=O)n(C)c(=O)n2C | 98% | 43.6% | 71.5 | 103% | 86.2% | 96 | 83.9% | 97.7% | 94.4 | 67.9% | 49 | 41.3% | 88.7% | 87.5% | 96.2% | 79.2 | 85.4% | 60.8 | 81.5% | 78.1 |
| COc1cc2c(c(OC)c1OC)C(=O)/C(=C/c1cc(C)c(O)c(C)c1)S2 | 12.3% | 21.3% | 45.6 | 37.7% | -10.4% (active) | 56.4 | 13.7% | 7.47% (active) | 78.2 | 28.8% | 25.4 | 82.4% | 4.46% (active) | 39.2% | 33% | 30.9 | 4.33% (active) | 50.8 | 26.4% | 59.3 |
| COc1cc2c(cc1OC)-c1ccc3cc4c(cc3c1N(CCCN1CCCCC1)C2)OCO4 | 51.1% | 16.9% | 76.7 | 34.4% | 43.8% | 44.8 | 56.9% | 61.7% | 64.3 | 54% | 47.5 | 25.4% | 51.3% | 42.6% | 42.1% | 29.3 | 44.9% | 59.2 | 32.5% | 80.4 |
| CC(=O)OCCc1ccccc1 | 134% | 79.2% | 87.8 | 110% | 107% | 128 | 101% | 103% | 100 | 78.6% | 107 | 107% | 74.4% | 102% | 100% | 99.2 | 105% | 100 | 101% | 111 |
| CCCCCOC(=O)c1cccc(NC(=O)CN(CC)CC)c1 | 104% | 103% | 94.8 | 117% | 106% | 104 | 96.1% | 98.6% | 105 | 86.9% | 107 | 79.6% | 103% | 106% | 103% | 77.1 | 105% | 103 | 101% | 108 |
| CN(C)c1ccc(/C=C/c2c(F)cccc2F)cc1 | 105% | 115% | 90.1 | 110% | 108% | 93.7 | 96.6% | 98.3% | 89 | 93.2% | 98.6 | 92.3% | 88.4% | 105% | 89.9% | 81.7 | 94.9% | 97.9 | 88.1% | 109 |
| N#Cc1c(N)n2c(nc1=Nc1ccc(Cl)cc1)sc1cc(Cl)ccc12 | 97.7% | 92.1% | 85.4 | 67.1% | 65.1% | 56.4 | -2.32% (active) | 103% | 54.4 | 62.2% | 96.2 | 33.4% | 21.1% | 75.5% | 71% | 62.5 | 61.1% | 63.4 | 79.7% | 57.6 |
| COc1cc(C2C=C(c3cccc(NC(C)=O)c3)Nc3ncnn32)cc(OC)c1OC (stereo not given) | 2.4% (active) | 23.6% | 25.6 | 16.4% | -28.3% (active) | 36.9 | -58% (active) | -5.24% (active) | 71.2 | 20.4% | 41.4 | 10.9% | 21.9% | 52% | 25.4% | 33.3 | 21.6% | 22.9 | 42.1% | 51.5 |
| OC(CBr)c1ccnc2ccccc12 (stereo not given) | 109% | 92% | 96.3 | 103% | 107% | 100 | 96.6% | 102% | 99.6 | 98% | 103 | 85.1% | 94.8% | 104% | 95.8% | 88.8 | 106% | 95.1 | 96.3% | 109 |
| COc1cc2c(cc1OC)-c1ccc3cc4c(cc3c1N(CCCN(C)C)C2)OCO4 | 38.9% | 20.6% | 58.2 | 36.3% | 35.1% | 34 | 42.7% | 40.2% | 34.6 | 33.2% | 52 | 11.5% | 44.1% | 25.3% | 18.2% | 23 | 43.9% | 44 | 19.5% | 58.8 |
